# Reference: PubChem BioAssay AID686978 (National Center for Advancing Translational Sciences (NCATS), 2013)
# “And” between values parts separate entries of the source, which are not always exact repeats. Identical values can stand only once. In all, about 420,000 compounds went through this assay and about 64,000 (15%) were called active. Another 27% or so got no clear call; they are omitted. The call rests on the fitted dose curve; in most records, active means well fitted inhibition curve with a large enough effect; inconclusive means small, poorly fitted or top-dose-only effect; inactive means flat fitted curve, though single readings scatter. These entries were drawn from the full list. A call without a number means that no potency is given here. Some compounds were tested as several samples or in several runs, with calls that do not always agree. Numbered stars: 1 amine (or outer) side, 2 acyl side, 3 side chain; on linkers, the order of the positions; unused ones are H or OH. Bridge positions count the residues as written; N and C are the ends. Square brackets hold non-standard residues; d marks the D form. Peptide text beside a SMILES is read from it. * marks the point of attachment. X11 = NC1=N[C@@H]([C@H](N[*:1])C(=O)[*:2])C[C@H](O)N1; ΔAla(Z-3-ureido) = NC(=O)N/C=C(\N)C(=O)O; β3hOrn = NCCC[C@H](N)CC(=O)*; Dap = NC[C@H](N)C(=O)O
# Assay: qHTS for Inhibitors of human tyrosyl-DNA phosphodiesterase 1 (TDP1): qHTS in cells in absence of CPT; further: nearly all actives have a fitted effect of over 55% in size
# Conditions: DT40 Tdp1-/- hTDP1 cells, no CPT, ATP luminescence, 48 h; activity change, negative = growth inhibition: at 46.2 µM (top of the series)
# Method in brief: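 A cellular qHTS used chicken DT40 cells lacking endogenous Tdp1 but carrying stably transfected human TDP1. Compounds were applied without camptothecin, and cell growth kinetics were judged by ATP-dependent luminescence after ≥48 hr.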
# Potency means the concentration at half of the fitted maximal effect.
row,SMILES,Potency
1,COCCn1c(=O)c(-c2cccs2)nc2cnc(N3CCN(C)CC3)nc21,inactive
2,O=C(NCC(O)c1nc2ccccc2[nH]1)c1ccc(Br)cc1 (configuration not stated),inactive
3,CCn1cc(C(=O)N2CCN(Cc3ccc4c(c3)OCO4)CC2)c2cc(OC)c(OC)cc2c1=O,inactive
4,Nc1ncnc2c1ncn2[C@@H]1O[C@H](CNS(=O)(=O)c2ccc(-c3ccno3)s2)[C@@H](O)[C@H]1O,inactive
5,Fc1cccc(-n2ncc3c2ncn2nc(-c4ccccc4Cl)nc32)c1,inactive
6,CC(=O)N(CC(O)CO)c1c(I)c(C(=O)NCC(O)CO)c(I)c(C(=O)NCC(O)CO)c1I (configuration not stated),inactive
7,CCc1cccc(NC(=O)CCCN2C(=O)C(c3ccccc3)Oc3cccnc32)c1 (configuration not stated),inactive
8,CC1(C(=O)NS(=O)(=O)c2cccc(OC(F)F)c2)CCN1C(=O)COc1ccc(Cl)cc1 (configuration not stated),inactive
9,Cc1ccc(C(=O)NCC(c2cccs2)N(C)C)cc1S(=O)(=O)N1CCOCC1 (configuration not stated),inactive
10,O=C(O)/C=C/C(=O)Nc1ccc(F)cc1F,inactive
11,Cc1ccc(-c2nnc3c4ccccc4c(C)nn23)cc1NC(=O)c1cccc(Br)c1,inactive
12,CC(=O)c1nc(N2C(=O)C3CC=C(C)CC3C2=O)sc1C (configuration not stated),inactive
13,COc1ccc2oc(C(=O)NCC(Cc3ccccc3)N(C)C)c(C)c2c1 (configuration not stated),inactive
14,COc1ccc(CCNC(=O)Cc2ccc(C)cc2)cc1OC,inactive
15,CCN1CN(Cc2ccccc2)CNC1=S,inactive
16,Cc1cc(N2CCCC2=O)cc(C)c1S(N)(=O)=O,inactive
17,CCn1cc(C(=O)NCCC(=O)NCCO)c(=O)c2cc3c(cc21)OCO3,inactive
18,COc1cc(NC(=O)CCNC(=O)Cn2ccc3ccccc3c2=O)cc(OC)c1OC,inactive
19,O=C(C1CCCO1)N1CCN(S(=O)(=O)c2ccc(Br)cc2)CC1 (configuration not stated),inactive
20,O=CNc1cc(-c2ccc(C(=O)N3CCOCC3)cc2)cn2c(-c3ccc(F)cc3)cnc12,18.4 µM (active)
21,CCN1C(=O)N[C@@H](c2ccccc2)C(C(=O)OC)=C1C,inactive
22,CCOC(=O)N1CCC(NC(=O)Cn2cc3c(n2)CCCCC3)CC1,inactive

row,SMILES,Potency
1,NCCC[C@H](N)CC(=O)N[C@H]1CNC(=O)[C@H]([C@H]2C[C@H](O)NC(N)=N2)NC(=O)/C(=C/NC(N)=O)NC(=O)[C@H](CO)NC(=O)[C@H](CO)NC1=O (β3hOrn-[Dap]SS[ΔAla(Z-3-ureido)][X11]; lactam 1-C),inactive
2,Cc1ccc(OCC(=O)Nc2ccc(OCc3cc(=O)n4c(C)csc4n3)cc2)cc1C,inactive
3,COc1cc(NC(=O)Cn2c(=O)n(Cc3ccco3)c(=O)c3oc4ccccc4c32)cc(OC)c1,inactive
4,Cc1ccc(C(=O)N/C(=C/C=C/c2ccccc2)C(=O)NCc2ccco2)cc1,inactive
5,C=CC1=C(C(=O)O)N2C(=O)[C@@H](NC(=O)/C(=N/OCC(=O)O)c3csc(N)n3)[C@H]2SC1,inactive
6,CC(=O)NC(CC(=O)Nc1cccc(S(=O)(=O)N2CCCC2)c1)c1ccccc1 (configuration not stated),inactive
7,Cc1ccc(C)c(NC(=O)C2Cc3ccccc3CN2C(=O)OCc2ccccc2)c1 (configuration not stated),20.6 µM (active)
8,O=C(NCc1cccnc1)c1cn(-c2ccccc2)nc1-c1cccs1,inactive
9,COc1cc(CNc2ncn[nH]2)ccc1OCc1ccccc1C,inactive
10,COc1cccc(CN(C)C(=O)CC[C@H]2O[C@@H](n3cnc4c(NC(=O)c5ccccc5)ncnc43)[C@H](O)[C@@H]2O)c1,inactive
11,COc1ccc(S(=O)(=O)NC(C)C(=O)NCc2ccncc2)cc1Cl (configuration not stated),inactive
12,O=C(O)Cc1ccc(NCc2ccccc2Cl)cc1,inactive
13,O=C(C[C@H]1C[C@H]2c3cc(NS(=O)(=O)c4ccc(F)cc4)ccc3O[C@H]2[C@H](CO)O1)NCc1cc(F)ccc1F,18.4 µM (active)
14,Cc1ccccc1-c1nc(CS(=O)(=O)CC(=O)NC(C)c2ccccc2)c(C)o1 (configuration not stated),inactive and 16.4 µM (active)
15,COc1ccccc1C(=O)CSc1cccc[n+]1[O-],inactive
16,CN(CCCNC(=O)CN1C(=O)CC(C)(C)S(=O)(=O)c2ccccc21)C1CCCCC1,inactive
17,COc1cc(C(=S)N2CCOCC2)ccc1O,inactive
18,COc1ccc2occ(C(=O)c3ccc(N=C(C)N(C)C)cc3)c2c1,23.1 µM (active)
19,CC(=O)Nc1cc(C(=O)N2CCc3c(Cl)cccc3C2)cc2ncn(CCc3ccccn3)c12,inactive
20,COC(=O)c1cc(NC(=O)c2cccnc2)ccc1N1CCOCC1,inactive
21,CCc1nnc(SCc2cccc(F)c2)nc1CC,inactive
22,CC(C)Nc1ccc(-n2nc3ccccc3[n+]2[O-])cc1,inactive

row,SMILES,Potency
1,CCCc1ccc(OCCNC(=O)c2ccco2)cc1,inactive
2,COC(=O)c1c(-c2ccc(C)cc2)csc1N,inactive
3,Cc1nc(N)nc(Cl)c1CCC1OCCO1,inactive
4,Cc1nc2ccccc2n1CC(=O)N/N=C/c1cccs1,inactive
5,Cc1cc(C(=O)OC(C)C(=O)NC2CCCCC2C)c(C)o1 (configuration not stated),inactive
6,CCOC(=O)N1CCC(NC(=O)Cc2cn(C)c3ccccc23)CC1,inactive
7,CCOC(=O)c1cc(S(=O)(=O)NCCc2ccc(OC)c(OC)c2)cn1C,inactive
8,Cc1ccc(Cl)cc1N1CCN(C(=O)c2cn(C)c3ccc(S(=O)(=O)N(C)C4CCCCC4)cc3c2=O)CC1,inactive
9,CCn1nc(C(=O)NNC(=O)C2CSC3(C)CCC(=O)N23)c2ccccc2c1=O (configuration not stated),inactive
10,Nc1nnc(SCCN2C(=O)c3ccccc3S2(=O)=O)s1,inactive
11,C=CS(=O)c1sc(Cl)c(N2CCOCC2)c1[N+](=O)[O-] (configuration not stated),1.03 µM (active)
12,CCc1ccc(CCC(=O)Nc2ccc(S(N)(=O)=O)cc2)o1,inactive
13,COc1ccc(C(=O)C2CCCN(S(=O)(=O)c3cccc(C)c3)C2)c(C)c1 (configuration not stated),18.4 µM (active)
14,O=C(NCc1ccccc1)c1onc(CSc2ccncc2)c1C(=O)NCc1ccccc1,inactive
15,Cn1c2ccccc2c(=O)c2c(O)cccc21,inactive
16,O=S(=O)(c1cnccc1N1CCN(/N=C/c2ccc(Br)cc2)CC1)N1CCCCC1,18.4 µM (active)
17,Cc1nn(C)c(Oc2ccc(Cl)cc2)c1C=O,inactive
18,Cc1ccc(N2CC(C(=O)NCCS(=O)(=O)N3CCN(c4ccccc4)CC3)CC2=O)cc1 (configuration not stated),inactive
19,O=C1c2cccnc2C(=O)N1Cc1cccs1,inactive
20,Cc1cccc(NC(=O)CSc2nnc(-c3ccco3)o2)c1,inactive
21,Cc1ccc(CNC(=O)CCC(=O)N2CC(C)Sc3ccccc32)cc1 (configuration not stated),inactive
22,COc1ccc(OC)c(/C=C/C(=O)OCC(=O)Nc2ccc3c(c2)OCCO3)c1,16.4 µM (active)

row,SMILES,Potency
1,O=C(CN1CCN(C(=O)c2ccco2)CC1)Nc1ccc2c(c1)OCO2,inactive
2,COc1cc2c(cc1OC)CN(C(=O)c1cc(S(=O)(=O)N3CCCCC3)ccc1Cl)CC2,11.6 µM (active)
3,CC(C)C(=O)NC(C)c1nnc2n1CCN(Cc1cccc3ncccc13)CC2 (configuration not stated),inactive
4,CCc1ccc(N(CC(=O)NCc2cccnc2)S(=O)(=O)c2ccccc2)cc1,inactive
5,N#CCSc1nc2ccc(N3CCOCC3)cc2c(=O)n1CCc1ccccc1,20.6 µM (active)
6,Cc1cc(S(=O)(=O)NC2CCCC2)ccc1-n1cnnn1,inactive
7,CC(C)[C@H](NC(=O)OCc1ccccc1)C(=O)OCc1ccccc1,inactive
8,COc1ccc(-c2nc3sc(CCNS(=O)(=O)c4ccc(F)c(C)c4)c(C)n3n2)cc1,20.6 µM (active)
9,Cc1ccc(C(=O)O)cc1N1C(=O)CCCC1=O,inactive
10,COc1cccc(NC(=O)CN(C)C(=O)CSC(=S)N2CCCC2)c1,inactive
11,CCOc1ccc(N(CC)C(=O)c2cc3c(=O)oc4ccccc4c3s2)cc1,inactive
12,Cc1ccccc1NC(=O)Nc1ccccc1N1CCCCC1,23.1 µM (active)
13,Cc1cc(C(=O)OCC(=O)Nc2ccc(F)c(F)c2)c(C)o1,inactive
14,CCOC(=O)CSc1nncc2ccc(OC)c(OC)c12,inactive
15,COCCN(C(=O)CC1CCCCC1)c1c(N)n(CC(C)C)c(=O)[nH]c1=O,inactive
16,O=C(O)CCCN1C(=O)c2ccccc2Sc2ncccc21,inactive
17,Nc1nnnn1CC(=O)N/N=C/c1ccc(-c2cccc(Cl)c2)o1,inactive
18,CC1=Nc2cc(C(=O)NCc3ccc(C)cc3)ccc2Sc2ccc(Cl)cc21,20.6 µM (active)
19,Fc1ccc2nc(-c3ccccc3)nc(SCc3nnc(-c4ccccc4)o3)c2c1,23.1 µM (active)
20,CC(C)(C)S(=O)(=O)N1Cc2cc(CO)cc(CCO)c2[C@H]1CCO,inactive
21,Cn1c(SCC(=O)Nc2ccc(Br)cc2F)nnc1-c1ccco1,inactive
22,O=C(COC(=O)c1ncc(Cl)c(Cl)c1Cl)NCc1ccccc1,inactive

row,SMILES,Potency
1,CC(C)Cn1c(CN(Cc2ccccc2)Cc2ccccc2)nc2c1c(=O)n(C)c(=O)n2C,14.6 µM (active)
2,Cc1onc(-c2ccccc2)c1-c1nnc(COC(=O)c2ccc(N(C)C)cc2)o1,20.6 µM (active)
3,Cc1cccc(CCNC(=O)Cn2ncc3c([nH]c4ccc(C)cc43)c2=O)c1,inactive
4,Cc1cc(C)n(-c2cc(Oc3ccccc3)ncn2)n1,inactive
5,C/C(=N\NC(=O)c1ccc2ccccc2c1)c1cccnc1,inactive
6,COc1ccc(NC(=O)C2=CC(c3ccc(OC)c(OC)c3)=NS(=O)(=O)N2C)cc1,23.1 µM (active)
7,CCOCCCNC(=O)C(NC(=O)c1ccc(=O)[nH]c1)c1ccc(C)cc1 (configuration not stated),inactive
8,O=C(N/N=C/c1ccc(O)c(O)c1)C1c2ccccc2Oc2ccccc21,25.9 µM (active)
9,CC1CCN(CC(=O)Nc2nccs2)CC1,inactive
10,CC(=O)Cn1ncc(N2CCOCC2)c(Br)c1=O,inactive
11,C=CCn1c(P(C)(=O)O)nc2ccccc21,inactive
12,COc1ccc(Cl)cc1N(CC(=O)N1CCCCC1)S(C)(=O)=O,inactive
13,CC(=O)Nc1ccc(-c2cn3cccnc3n2)cc1,inactive
14,COc1ccccc1CNC(=O)CSc1nc(=O)n(Cc2ccncc2)c2c1CCC2,inactive
15,CCC(CC)c1nn2cc(-c3ccccc3)nc2s1,inactive
16,CCOC(=O)[C@]12CCC=C1N(Cc1ccco1)C(=O)[C@H](CC(=O)NCc1cccc(C(F)(F)F)c1)C2,25.9 µM (active)
17,O=C(CCC(=O)c1cccs1)Nc1nc2ccccc2s1,inactive
18,O=C(OCc1nnc(-c2ccccc2)o1)c1cc(=O)[nH]c2ccccc12,inactive
19,CC(=O)/C(C)=N\O,inactive
